For 6 compounds, Potency, activity change, positive = activation and max response results are on record in PubChem BioAssay (Tox21).

The nature of test [1]: qHTS assay to identify small molecule agonists of the hypoxia (HIF-1) signaling pathway - cell viability counter screen (AID 1224844; calls by dose curve; also: nearly all actives have a fitted effect of over 50% in size; also: potency is read from the fitted curve at half-maximal effect). The method, boiled down:
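Cytotoxicity was measured in parallel with the HRE-driven beta-lactamase readout: after 17 hrs of compound exposure at 37C, HRE-bla ME-180 cells received CellTiter-Glo and luminescence was recorded 30 min later.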
(qHTS replaces the single test concentration by a dilution series.)

Test [2] in a line: qHTS assay to identify small molecule agonists of H2AX (AID 1224845; active = well fitted activation curve with a large enough effect in the signal ratio in the repeat runs, not every such curve was filed as active; the % refers to the signal ratio; also: potency is read from the fitted curve at half-maximal effect). The method, boiled down:
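Wild-type CHO-K1 cells plated overnight, then exposed 3 hr at 37C to compounds at 15 concentrations (0.76% DMSO). Lysed, then HTRF anti-pH2AX(S139)-cryptate/anti-H2AX-d2 detection after 24 hr at room temperature; emissions 665 and 620 nm.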

The nature of test [3]: qHTS assay to identify small molecule agonists of H2AX - cell viability counter screen (AID 1224847; calls by dose curve; also: nearly all actives have a fitted effect of over 30% in size; also: potency is read from the fitted curve at half-maximal effect). The method, boiled down:
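Cells plated first: CHO-K1, 1000 per well in 10% FBS medium, incubated overnight at 37C. Then 15-point compound titration added (final DMSO 0.76%) for 3 hr. Finally CellTiter-Glo added and luminescence read.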

The nature of test [4]: qHTS assay to identify small molecule antagonists of the estrogen related receptor (ERR) signaling pathway from Tox21 library (AID 1224848). Also: nearly all actives have a fitted effect of over 50% in size. Also: potency is read from the fitted curve at half-maximal effect. In outline: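 First, 2,000 ERR cells per well were plated and held 6 h at 37 C/5% CO2. Next, compounds in DMSO were pinned in and left 18 h at 37 C. Finally, ONE-Glo was added and luminescence read after 30 min at room temperature.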

Test [5] can be described thus: qHTS assay to identify small molecule agonists of the estrogen related receptor (ERR) signaling pathway from Tox21 library (AID 1224849; calls by dose curve; also: nearly all actives have a fitted effect of over 15% in size). Particulars: ERR reporter cell line, ONE-Glo luciferase, 18 h. The method, boiled down:
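Cells carrying the ERR reporter were plated and allowed to settle for 6 h, exposed to library compounds for 18 h at 37 C, then lysed with ONE-Glo and luminescence measured.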

The nature of test [6]: qHTS RealTime-Glo MT Cell Viability Assay in HepG2 cells - 24 hour (AID 1224867). Also: nearly all actives have a fitted effect of over 50% in size. Also: potency is read from the fitted curve at half-maximal effect. The method, boiled down: (§1)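 HepG2 cells (600/well) were dispensed with RealTime-Glo reagents, incubated 5 h at 37 °C, then treated with compounds in DMSO for up to 40 h. Nonlytic NanoLuc luminescence reflecting viable cells was read at each stated time point.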
A short description of test [7]: qHTS RealTime-Glo MT Cell Viability Assay in HEK293 cells - 32 hour (AID 1224868). Also: nearly all actives have a fitted effect of over 50% in size. Also: potency is read from the fitted curve at half-maximal effect. The method, boiled down:
(§2)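 HEK293 cells seeded with NanoLuc/prosubstrate reagent, rested 5 h at 37 C, then dosed and kept at 37 C up to 40 h. Nonlytic real-time luminescence from viable cells read at 0, 8, 16, 24, 32 and 40 h.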

Test [8] is described as follows: A CellTox Green Cytotoxicity Assay to monitor cytotoxicity in HEK293 cells - 0 hour (AID 1224869). Also: nearly all actives have a fitted effect of over 50% in size. The method, boiled down: (§3)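 Cells (HEK293, 600/well) and dye reagent are dispensed together. After 5 h at 37 C, 23 nL compound is pinned in. Plates stay at 37 C for 40 h with fluorescence read at 0h, 8h, 16h, 24h, 32h and 40h.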
Test [9] in a line: qHTS RealTime-Glo MT Cell Viability Assay in HepG2 cells - 40 hour (AID 1224870). Also: nearly all actives have a fitted effect of over 50% in size. Also: potency is read from the fitted curve at half-maximal effect. In outline:
(§4)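 HepG2 cells mixed with RealTime-Glo MT reagents (NanoLuc plus cell-permeant prosubstrate) were seeded at 600 cells/well, incubated 5 h at 37 C/5% CO2, then pinned with compounds in DMSO; nonlytic luminescence tracked viability during 40 h treatment.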

A short description of test [10]: A CellTox Green Cytotoxicity Assay to monitor cytotoxicity in HEK293 cells - 40 hour (AID 1224871). Also: nearly all actives have a fitted effect of over 45% in size. Also: potency is read from the fitted curve at half-maximal effect. The method, boiled down: as §3
The nature of test [11]: qHTS RealTime-Glo MT Cell Viability Assay in HEK293 cells - 16 hour (AID 1224872). Also: nearly all actives have a fitted effect of over 50% in size. Also: potency is read from the fitted curve at half-maximal effect. In outline:
as §2

A short description of test [12]: qHTS RealTime-Glo MT Cell Viability Assay in HepG2 cells - 8 hour (AID 1224873). Also: nearly all actives have a fitted effect of over 55% in size. Also: potency is read from the fitted curve at half-maximal effect. In outline:
as §4

Test [13] in a line: qHTS RealTime-Glo MT Cell Viability Assay in HEK293 cells - 40 hour (AID 1224874). Also: nearly all actives have a fitted effect of over 50% in size. Also: potency is read from the fitted curve at half-maximal effect. Particulars: RealTime-Glo luminescence; max response: stronger effect = lower value. In outline:
(§5)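 Real-time viability in HEK293: signal arises when living cells convert a prosubstrate for NanoLuc in the medium, so luminescence tracks viable cell number. Compound (23 nL, DMSO) added 5 h post-seeding; kinetic reads at 0–40 h, 37 C.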

Test [14] is described as follows: A CellTox Green Cytotoxicity Assay to monitor cytotoxicity in HEK293 cells - 24 hour (AID 1224875). Also: nearly all actives have a fitted effect of over 45% in size. Also: potency is read from the fitted curve at half-maximal effect. The method, boiled down:
as §3

Test [15] can be described thus: A CellTox Green Cytotoxicity Assay to monitor cytotoxicity in HepG2 cells - 16 hour (AID 1224876). Also: nearly all actives have a fitted effect of over 45% in size. Also: potency is read from the fitted curve at half-maximal effect. In outline:
(§6)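 Cells and non-lytic dye reagent are dispensed together (600 HepG2 cells/well) and incubated 5 h before DMSO compound transfer. Kinetic fluorescence is then recorded in the same wells during 40 h at 37 C.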

The nature of test [16]: qHTS RealTime-Glo MT Cell Viability Assay in HepG2 cells - 32 hour (AID 1224877). Also: nearly all actives have a fitted effect of over 55% in size. Also: potency is read from the fitted curve at half-maximal effect. The method, boiled down:
as §1

Test [17] in a line: A CellTox Green Cytotoxicity Assay to monitor cytotoxicity in HepG2 cells - 24 hour (AID 1224878). Also: nearly all actives have a fitted effect of over 45% in size. Also: potency is read from the fitted curve at half-maximal effect. The method, boiled down: as §6
Test [18] is described as follows: A CellTox Green Cytotoxicity Assay to monitor cytotoxicity in HepG2 cells - 40 hour (AID 1224879). Also: nearly all actives have a fitted effect of over 40% in size. Also: potency is read from the fitted curve at half-maximal effect. The method, boiled down:
as §6

A short description of test [19]: qHTS RealTime-Glo MT Cell Viability Assay in HEK293 cells - 0 hour (AID 1224880). Also: nearly all actives have a fitted effect of over 45% in size. Also: potency is read from the fitted curve at half-maximal effect. In outline:
as §5

Setting [20] is: at 92.4 µM (top of the series) unless noted.

Each structure is given as a SMILES string. Where “and” joins values, the source holds several entries; their conditions need not be identical. Equal entries are not always repeated. Records with an inconclusive call do not appear. A structure can be active in one record and inactive in another. Calls of active or inactive are those of the source. Unless noted, calls follow the shape of the dose curve; as a rule, active = well fitted curve in the direction sought with a large enough effect in the repeat runs; inconclusive = weak or mixed curves; inactive = no such curve, though single readings can be large; an effect the other way counts as inactive or inconclusive.
% is scaled to controls: 0 for no effect and ±100 for the full control effect.

As for `O=c1[nH]c2ccccc2n1C1CCN(CCCC(c2ccc(F)cc2)c2ccc(F)cc2)CC1`, the Potency in test [1] is 21.9 µM (active); in test [3] it was 45 µM (active); in [4], 10.9 µM (active) and 13.3 µM (active); in test [6] it was 43.6 µM (active) and inactive; in [7], 17.4 µM (active) and 16.9 µM (active); in test [9], 30.9 µM (active) and inactive. For the same compound, the Potency is 49 µM (active) and inactive in [10]; 13.8 µM (active) and 19 µM (active) in test [11]; 43.6 µM (active) and inactive in [12]; 17.4 µM (active) and 16.9 µM (active) in [13]; 49 µM (active) and inactive in [15]; 34.7 µM (active) and inactive in test [16]. For the same compound, the Potency in test [17] is 43.6 µM (active) and inactive; in test [18] it was 19.5 µM (active) and 21.3 µM (active). For the same compound, the Potency result in test [2], in test [8], in test [14] and in test [19] was “inactive” in each case. Also, the activity change, positive = activation is -52.6% (inactive) in [5] (at 42.5 µM (top of the series)) and -79.9% (inactive) in test [5] (at 92.4 µM (top of the series)).
In the case of `Oc1ccc(C2(c3ccc(O)cc3)CCCCC2)cc1`, the Potency in [1] is 52.1 µM (active); in test [3], 95.4 µM (active); in test [7] it was 52.1 µM (active); in test [13] it was 46.4 µM (active). Also, the Potency entry in test [2], in [6], in test [8], in test [9], in [12] and in test [16] was “inactive” in each case. Further, the Potency result in test [17] and in test [19] was “inactive” each time.
With `C[C@@H]1CC[C@@]2(OC1)O[C@H]1[C@@H](O)[C@H]3[C@@H]4CC[C@H]5C[C@@H](O[C@@H]6O[C@H](CO)[C@H](O[C@@H]7O[C@H](CO)[C@@H](O)[C@H](O[C@@H]8OC[C@@H](O)[C@H](O)[C@H]8O)[C@H]7O[C@@H]7O[C@H](CO)[C@@H](O)[C@H](O[C@@H]8O[C@H](CO)[C@@H](O)[C@H](O)[C@H]8O)[C@H]7O)[C@H](O)[C@H]6O)[C@H](O)C[C@]5(C)[C@H]4CC[C@]3(C)[C@H]1[C@@H]2C`, the Potency is 11.6 µM (active) in test [1]; 10.7 µM (active) in [3]; 23 µM (active) in test [4]; 20.7 µM (active) in test [6]; 11.6 µM (active) in test [7]; 26.1 µM (active) in test [9]. Besides, the Potency in test [10] is 3.68 µM (active); in [11] it was 9.25 µM (active); in test [12], 16.4 µM (active); in [13], 11.6 µM (active); in [14], 1.31 µM (active); in test [15] it was 13.1 µM (active). In addition, the Potency in test [16] was 23.2 µM (active); in test [17], 11.6 µM (active); in test [18], 11.6 µM (active). In addition, the Potency result in test [2] and in test [8] was “inactive” in each case. The activity change, positive = activation in test [5] (setting [20]) was -74.6% (inactive).
Turning to `O=c1ssc(Cl)c1Cl`, the Potency in test [1] was 17.4 µM (active); in test [3], 89.8 µM (active); in [6] it was 21.9 µM (active); in [7], 15.5 µM (active); in test [9], 21.9 µM (active); in test [10] it was 21.9 µM (active). The Potency is 17.4 µM (active) in test [11]; 21.9 µM (active) in test [12]; 13.8 µM (active) in test [13]; 38.9 µM (active) in test [14]; 19.5 µM (active) in test [15]; 21.9 µM (active) in test [16]. The Potency in test [17] is 19.5 µM (active); in test [18] it was 19.5 µM (active); in test [19] it was 24.5 µM (active). Further, the Potency entry in test [2] was “inactive”. Besides, in [5] (setting [20]), the activity change, positive = activation was -17.9% (inactive).
In the case of `O=C(O)C1C2CCC(O2)C1C(=O)O` (stereo not given), the Potency entry in [1], in test [3], in test [4], in [6], in test [9] and in test [10] was “inactive” each time. The Potency entry in test [11], in test [14], in test [15], in [16], in test [17] and in test [19] was “inactive” in each case. Also, the Potency in test [2] was 102 µM (active). In addition, the activity change, positive = activation in test [5] (setting [20]) was 4.71% (inactive).
For `CCCN(CC)CC1COC2(CCC(C(C)(C)C)CC2)O1` (stereo not given), the Potency result in test [1], in test [2], in [3], in test [7], in test [9] and in test [11] was “inactive” each time. For the same compound, the Potency entry in test [12], in test [14], in [15], in test [16], in test [17] and in [18] was “inactive” throughout. Further, the Potency result in test [19] is “inactive”. The max response in [13] is -8.74% (inactive).
